Measurements reported in the supplement of paper PMC6555819.

system: VDR:RXRa (NR concentration 270 nM, RXRa partner concentration 90 nM); test: PBM binding z-score (relative to random genomic background probes); higher = stronger binding; sequences stand for … in GC…GCGATTGACAGCGTAGAATGAAGG
Protocol: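 Protein-binding microarray (Agilent 4x180K custom design, double-stranded 60-nt probes: 5' GC cap, 34-nt variable region, 24-nt constant primer region; full probe sequence given). Purified or IVT nuclear receptor:RXRα heterodimers (3:1 NR:RXRα, mostly 270:90 nM) or homodimers were incubated for 1 h in PBS with 2% milk and no ligand, then detected with Alexa488 antibodies. Fluorescence from o1-orientation probes (~5 replicates averaged) was converted to z-scores against 500 random hg19 background probes. Variable regions are seed direct-repeat (DR0–DR5) sites, all their single-nucleotide variants and half-site ablations.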

Sequence | PBM binding z-score
CCTACTGGGCCAAAGGTCCTTGATTCCAATGCTC | -0.303
CGAACTAGGCCAAAGGACAGTGAAAGGCGACGTA | -0.722
CCGAGTTGGTTACGAGGGGGCATTCAGTGCGAAT | 4.32
CGAACTAGATCACCAGGACAGTGAAGAGGTTGGA | -0.366
ATATGTAGGTTAGCTGGCGTCATTCAGACTAGGC | -0.12
CCTCGGAGGACAGAAGGTCAGATCTGTCCGCTTT | 0.977
CGAACTAAGTCAAAGGACAGTGAAAGGCGACGTA | -0.259
TCATATAGGTCAAAGGTGAAAGTCGGTGTGGTAA | 4.65
CAAACTAGGTCAAAGGTCAAACTCGAGCCAACCA | 6.96
ATATGTAAGTTAGGGTCATTCAGAAAGTAGGGAA | 4.5
CAAACTAGGTCACGAAAGGTCAAATTCGAATGAC | 6.93
ATCGAAAGGTCGTGAGGTGAGTTTACAGAAAGGC | 4.49
CATAGTTGGTCAAGGTCACACACGCTATAGGTAC | 4.32
CTCGAAAGGTCGTGGTCAGGTGAGTATACCAAAC | 3.61
CCGAGTAGGTTATGAGGGGGCATTCAGTGCGAAT | 5.25
CGAAGTAGGTCAAAGGACAGTGAAAGGCGACGTA | 1.9
CGAACTTGGTCAAAGGACAGTGAAAGGCGACGTA | -0.101
CGAACTGGGTCAAAGGACAGTGAAAGGCGACGTA | 1.39
AATACAGGGTCGCTAGGCCAGAGTAGGTACGAAT | 0.828
CATACAGGGACAGCTAGGCCAGAGTAGGGACGGC | -0.582

Sequence | PBM binding z-score
ATATGTAGGTTAGGCTCATTCAGAAAGTAGGGAA | -0.124
AATACAGGGTCACTGGGCCAGAGTAGGTACGAAT | 4.65
CCAACTAGGTCATTGACAGGACAGTGAATAGTAA | 2.29
ATCGAAAGGGCGTGAGGTGAGTATACAGAAAGGC | 0.49
CGTCCAAGGTCAAGCTCAGTGAAAGAGACTCGAA | 4.06
ATCGAAAGGTCGAAGGTGACTATACCCACCCGAA | 2.9
CCGAGTAGGTTACAAGGGGGCATTCAGTGCGAAT | 5.11
TCTTGTAGATCAAAGCTTAAGAAAGCCGAAGCCT | -0.115
CGAACTAGATCAAAGGACAGTGAAAGGCGACGTA | -0.333
CCGACTGGGTCAAAGGTTACCATACTCAGTACGA | 4.41
GCTTACGGGTCAAAGGTTATAACATGAATAGAAT | 5.68
TCTAGTTGGTCAAAGGTCTCACACTCGAAATGCG | 1.42
CTATGTATGTTAAGGGGGTCATTCAGTTTGAAAG | 6.64
CCGAGTAGGTTACGGGGGGGCATTCAGTGCGAAT | 5.49
TCGAATAGGTTACGGGGGCATTCAGGGATGAAGA | 4.6
CTCGAAAGGTCAGTTGAGGTGAGTATACGGATAA | 4.7
ATATGTAGGTTAGCTGGAGTCATTCAGACTAGGC | 0.533
CGAACTAGGTCAAAGGATAGTGAAAGGCGACGTA | 1.12
CTTAGTTGGTCAAGGTCACACACGCTATAGGTAC | 4.52
CCTTGCGGGTCACTGACAGGTTATAGCATTTGGA | 3.13
